Screens deposited in PubChem by National Center for Advancing Translational Sciences (NCATS).
Pf growth 96h: P. falciparum growth inhibition at 96 hours; Potency, µM (top dose mostly 28.7 µM), for inactives: top-dose activity change, negative = inhibition, actives largely listed as inhibitors; P. falciparum luciferase reporter growth, 96 h; AID 504834; 320,000 compounds, 6.9% hits; also: % is scaled to controls: 0 for no effect and ±100 for the full control effect
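96 h incubation, 37 C, 5% CO2, of luciferase-reporter P. falciparum-infected RBCs (2% hematocrit, 0.05% parasitemia final) with test compounds; endpoint luminescence.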
NS1 function inh: influenza NS1 inhibition; Potency, µM (highest dose often 46.1 µM), for inactives: at the top dose activity, positive = more growth; 270,000 compounds, 0.4% hits; calls by dose curve; also: actives are rising curves; nearly all actives have a fitted effect of over 50% in size
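In this qHTS, NS1 from influenza A is expressed in budding yeast, where it slows growth. Cells are switched from glucose to 2% galactose medium (pH 6.0, -URA), treated with compound, and growth recovery is read at OD600.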
Pf growth 48h: inhibits P. falciparum growth in the first generation, 48 h; Potency, µM (highest dose often 28.7 µM), without a hit: top-dose activity change, negative = inhibition, most hits filed as inhibitors; AID 504832; 310,000 compounds, 5.9% hits; P. falciparum luciferase growth in erythrocytes, 48 h; also: % is scaled to controls: 0 for no effect and ±100 for the full control effect
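Parasite viability was followed by luminescence of a genomically integrated firefly luciferase. Cultures held 0.1% parasitemia at 2% hematocrit (final), incubated under 5% CO2 at 37 C.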
Vaccinia mCherry: vaccinia inhibition (mCherry reporter). Vaccinia virus mCherry reporter infection, fluorescence. Potency, µM (doses to about 36.5 µM), for the others: top-dose activity change, negative = inhibition, usual class: inhibitors. 310,000 compounds, 0.63% hits. AID 720579; calls by dose curve; tested in A549 cells; also: % is scaled to controls: 0 for no effect and ±100 for the full control effect; nearly all actives have a fitted effect of over 35% in size
VACV Venus inh: inhibitors of vaccinia virus (Venus reporter); 330,000 compounds, 0.46% hits; Vaccinia virus Venus reporter expression, fluorescence; Potency, µM (doses to about 36.5 µM), without a hit: at the highest dose activity change, negative = inhibition, most hits filed as inhibitors; calls by dose curve; tested in A549 cells; also: % is scaled to controls: 0 for no effect and ±100 for the full control effect; nearly all actives have a fitted effect of over 30% in size
HCV inhibitor: inhibitors of hepatitis C virus infection; Huh7.5.1 HCVcc-Cre infection, luciferase reporter, 44 h; Potency, µM (top dose mostly 41.8 µM), inactives show at the highest dose activity change, negative = inhibition, usual class: inhibitors; 340,000 compounds, 3.4% hits; also: % is scaled to controls: 0 for no effect and ±100 for the full control effect
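Luciferase read-out (15 sec integration) after a 15 min room-temperature substrate step quantifies HCVcc-Cre infection. Cells, 1,000 per well, had compound added 4 h post-plating, then virus at ~0.5 moi, and were cultured 44 h.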
Numbers without * were called inactive; [ ] = dose if it differs, or a comment. The list is not random: actives were taken first. Their share in the collection is about 11%. Unless noted, calls follow the shape of the dose curve; as a rule, active = well fitted inhibition curve with a large enough effect; inconclusive = small, poorly fitted or top-dose-only effect, or another doubt; inactive = no such curve, though single readings can be large or run the other way. Potency is read from the fitted curve at half-maximal effect.

For Oc1[nH]c2ccc(Br)cc2c1N=Nc1ccc(C(F)(F)F)cn1 the results were Pf growth 96h 9.3µM*, NS1 function inh -13%, Pf growth 48h inconclusive, Vaccinia mCherry -21%, VACV Venus inh -10% and HCV inhibitor inconclusive.
Screening CCNC(=O)[C@@H]1CCCN1C(=O)[C@H](CCCN=C(N)N)NC(=O)[C@H](CC(C)C)NC(=O)[C@@H](Cc1c[nH]c2ccccc12)NC(=O)[C@H](Cc1ccc(O)cc1)NC(=O)[C@H](CO)NC(=O)[C@H](Cc1c[nH]c2ccccc12)NC(=O)[C@H](Cc1cnc[nH]1)NC(=O)[C@@H]1CCC(=O)N1 returned Pf growth 96h 1.5µM* and Pf growth 48h 1.3µM*.
`CCCCNC(=O)COC(=O)c1c2c(nc3ccccc13)/C(=C/c1cccs1)CC2` gave Pf growth 96h inconclusive, NS1 function inh inconclusive, Pf growth 48h -25%, Vaccinia mCherry -13%, VACV Venus inh inconclusive and HCV inhibitor 2.2µM*.
For COc1ccc(C(=O)NNC(=S)NC(=O)c2ccc(OC)cc2)cc1 the results were Pf growth 96h 9.3µM*, NS1 function inh -72%, Pf growth 48h -9% and HCV inhibitor -14%.
Screening COc1cc(CNC2CCCCCCC2)ccc1OCC(N)=O returned Pf growth 96h inconclusive, NS1 function inh -11%, Pf growth 48h -20% and HCV inhibitor 8%.
O=C1CCCC2=C1C(c1ccncc1)Nc1ccccc1N2 (configuration not stated) was read as Pf growth 96h 10µM*, NS1 function inh -5%, VACV Venus inh -19% and HCV inhibitor 16%.
COCc1cc(=O)[nH]c(SCCS(=O)(=O)c2ccc(Cl)cc2Cl)n1 was read as Pf growth 96h 1%, NS1 function inh -7%, Pf growth 48h 3% and HCV inhibitor 7%.
For O=C1C2C(c3ccccc3)CC=CC2[C@H](c2ccc(C(F)(F)F)cc2)N1Cc1ccccc1 (some centres not stated) the results were Pf growth 96h inconclusive, NS1 function inh -57%, Pf growth 48h 3.3µM*, Vaccinia mCherry -20%, VACV Venus inh inconclusive and HCV inhibitor -18%.
Cc1ccc(CN2CCN(C)CC2)c(C)c1 was read as Pf growth 96h 2.9µM*, NS1 function inh 6%, Pf growth 48h 16% and HCV inhibitor 2%.
COc1ccc(OC)c(NC(=O)N[C@@H](Cc2ccccc2)C(=O)O)c1 was read as Pf growth 96h -2%, NS1 function inh 5%, Pf growth 48h 22% and HCV inhibitor 17%.
Screening OC1c2cc(Br)ccc2N=C2CCCN21 (configuration not stated) returned Pf growth 96h 10µM*, NS1 function inh -1%, Pf growth 48h 8.3µM* and HCV inhibitor inconclusive.
For Clc1ccc(C2[C@H]3CN(Cc4ccc(-c5ccccc5)cc4)[C@H](c4ccccc4)C34CC2(c2ccccc2)C4)cn1 (some centres not stated) the results were Pf growth 96h -24%, NS1 function inh 3%, Pf growth 48h inconclusive, Vaccinia mCherry inconclusive, VACV Venus inh -8% and HCV inhibitor 12%.
CCn1c(COc2ccc(C)cc2)nnc1SCC(=O)C(C)(C)C was read as Pf growth 96h -3%[5.75 µM], NS1 function inh -104%, Pf growth 48h inconclusive, VACV Venus inh -14% and HCV inhibitor -25%.
Cn1c(=O)c2c(Nc3ccc(F)cc3)cc(=O)n(-c3ccccc3)c2n(C)c1=O was read as Pf growth 96h inconclusive, NS1 function inh 4%, Pf growth 48h 2.3µM*, Vaccinia mCherry -12%, VACV Venus inh -7% and HCV inhibitor 9%.
`CCc1ccc(NC(=O)CSC2=C(C#N)C(c3ccc4c(c3)OCO4)CC(=O)N2)cc1` (configuration not stated) gave Vaccinia mCherry -3%, VACV Venus inh -17% and HCV inhibitor 11µM*.
COc1ccc(NC(=O)CCS(=O)(=O)c2ccc3c(c2)CCCN3C(C)=O)cc1Cl was read as Pf growth 96h 43%, NS1 function inh 3% and HCV inhibitor -10%.
Screening CC(C)c1ccc(S(=O)(=O)c2cnc(=S)[nH]c2N)cc1 returned Pf growth 96h -19%, NS1 function inh 4%, Pf growth 48h 16%, Vaccinia mCherry -9%, VACV Venus inh -13% and HCV inhibitor 15%.
For COc1cc(C(Nc2ccc(S(=O)(=O)NCC3CCCO3)cc2)C(=O)NC(C)(C)C)cc(OC)c1OC (configuration not stated) the results were Pf growth 96h inconclusive, NS1 function inh -8%, Pf growth 48h 2.1µM*, Vaccinia mCherry -1%, VACV Venus inh 8% and HCV inhibitor 17%.
`CCNc1nc(NCC)n2c(SC(C(=O)Nc3cc(C)ccc3C)c3ccccc3)nnc2n1` (configuration not stated) gave Pf growth 96h 12µM*, NS1 function inh 7%, Pf growth 48h inconclusive, Vaccinia mCherry inactive, VACV Venus inh -15% and HCV inhibitor inconclusive.
`O=C(c1ccc(-c2ccccc2)cc1)N1CCN(c2ccccc2F)CC1` gave Pf growth 96h -19%, NS1 function inh -22%, Pf growth 48h 10% and HCV inhibitor -14%.
Screening Cc1cc(C[n+]2cc(Cl)ccc2N)c2ncccc2c1 returned Pf growth 96h inconclusive, NS1 function inh 6%, Pf growth 48h 13µM*, Vaccinia mCherry -22%, VACV Venus inh 15% and HCV inhibitor -17%.
`Cc1ccc2c(C(=O)CN3CCN(C4CCCCC4)CC3)c(C)[nH]c2c1` gave Pf growth 96h -20%, NS1 function inh 3%, Pf growth 48h 2.6µM*, VACV Venus inh inconclusive and HCV inhibitor -29%.
For O=C(Nc1ccc(Cl)cc1)OC1CN2CCC1CC2 (configuration not stated) the results were Pf growth 96h 36%, NS1 function inh -3%, Pf growth 48h 47%, Vaccinia mCherry -22%, VACV Venus inh -15% and HCV inhibitor -22%.
`Clc1ccc(OCc2nc(-c3ccncc3)no2)c(Cl)c1` gave Pf growth 96h 10µM*, NS1 function inh -63%, Pf growth 48h -58% and HCV inhibitor inconclusive.
